# From PubChem
# TLR9-MyD88 block: TLR9-MyD88 interaction inhibition. inhibition, % at 4.98 µM. Q9NR96+Q99836. CHO BLA complementation TLR9-MyD88, CCF4 FRET ratio. actives 0.21% (n = 340,000);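 active means inhibition above the mean over all tested compounds plus 3 SD, cut at about 21% in these data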;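 further: 0% = DMSO only wells and 100% = clavulanate BLA inhibitor control wells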
# TLR4-MyD88 BLA: TLR4-MyD88 interaction inhibition in cells | O00206+Q99836 | HeLa CL3-4 TLR4/MyD88 BLA complementation, FRET ratio | inhibition, % at 8.4 µM | actives 0.18% (n = 200,000); in the data active means inhibition above about 25%;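 further: 0% = vehicle and 100% = reference inhibitor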
# NOD2 RIPK2 PPI: inhibitors of human NOD2-RIPK2 interaction | O43353 | CHO BLA complementation NOD2-RIPK2, CCF4 ratio | inhibition, % at 4.98 µM | actives 0.38% (n = 360,000); in the data active means inhibition above about 21%;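 further: 0% = vehicle only and 100% = reference blocker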
# rCAG RNA binder: binds r(CAG) RNA repeats; r(CAG) RNA repeat, TO-PRO-1 dye displacement fluorescence; inhibition, % at 3 µM; AID 651821; actives 1.3% (n = 370,000);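 active means inhibition above the plate cutoff, the mean of all test compounds on that plate plus 3 SD, cut at about 35% in these data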;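 further: 0% = DMSO alone and 100% = 100 µM mitoxantrone as full dye displacement; higher means more dye released from RNA so lower well fluorescence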
# ABHD5-PLIN5 inh: inhibitors of human ABHD5-perilipin-5 interaction; inhibition, % at 4 µM; actives 0.78% (n = 360,000); Split G. princeps luciferase complementation, luminescence, 4 h;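 active means inhibition above the mean inhibition across every tested compound plus 3 SD, cut at about 22% in these data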;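 further: 0% = DMSO only wells and the 100% control is not disclosed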
# PRMT1 inh: PRMT1 (human) inhibition, primary screen. inhibition, % at 2.79 µM. actives 1.3% (n = 370,000). Q99873. recombinant PRMT1, activity-based probe fluorescence polarization;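 active means inhibition above about 21% made by adding two undisclosed values, limit read from the data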
# rCAG binder conf: r(CAG) RNA repeat binding, confirmation; shares compounds with rCAG RNA binder; TO-PRO-1 dye displacement fluorescence; inhibition, % at 3 µM; actives 70% (n = 4,300);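 active means inhibition above a per-plate cutoff, the mean inhibition of sample wells plus 3 SD, cut at about 35% in these data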;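 further: loss of TO-PRO-1 fluorescence as compound displaces dye from 1x1 AA loop RNA; 0% = DMSO only wells and 100% = 100 µM mitoxantrone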
# dCAG dye counter: disrupts DNA CAG TO-PRO-1 complex, flagging rCAG hits; shares compounds with rCAG RNA binder; d(CAG) DNA oligo TO-PRO-1 dye displacement, fluorescence; inhibition, % at 3 µM; actives 94% (n = 4,300);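 active means inhibition above its plate's cutoff, the mean test-well inhibition plus 3 SD, cut at about 4.8% in these data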;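 further: 0% = DNA dye mix with DMSO and 100% = 100 µM mitoxantrone; hits displace the dye from DNA and so lower well fluorescence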
# DNA CAG DR: counter-screen for rCAG binders: inhibitors of DNA CAG TO-PRO-1 complex | shares compounds with rCAG RNA binder | DNA CAG/GTC duplex TO-PRO-1 dye displacement fluorescence | IC50, µM | actives 20% (n = 250) | AID 686960; in the data active means IC50 below about 10 µM
# * hit, by the source's call; · = not tested or not shown; ! = not active in a repeat. An excerpt weighted towards active compounds, which were near 3.3% of everything screened.
SMILES,TLR9-MyD88 block,TLR4-MyD88 BLA,NOD2 RIPK2 PPI,rCAG RNA binder,ABHD5-PLIN5 inh,PRMT1 inh,rCAG binder conf,dCAG dye counter,others
O=C(CN1C(=O)COc2ccccc2C1=O)c1ccc2c(c1)OCCO2,-3,·,-8,-2,-1,-1,·,·,
O=C(NNC(=S)Nc1cccc2ccccc12)c1cccc(Br)c1,-4,-1,-3,66*,-3,5,72*,36*,
CC(=O)c1cccc(NC(=O)CSc2n[nH]c(=O)n2C2CC2)c1,2,·,-15,3,-5,3,·,·,
COc1ccccc1-n1c(C)c(C(=O)O)c2cc(OC)c3ccccc3c21,-13,·,1,41*,-14,2,26,5.6*,
CN(C)CCCN(C(=O)c1ccc2c(c1)OCCO2)c1nc2ccc(Cl)cc2s1,4,·,-7,-5,14,-1,·,·,
N#Cc1c(-c2ccccc2)nc(SCC(=O)Nc2nnc(C(F)(F)F)s2)[nH]c1=O,·,2,-7,46*,-8,1,23,5.6*,
CC(=O)CC(c1ccccc1)S(=O)(=O)c1ccc([N+](=O)[O-])cc1 (centres undefined),-17,·,-17,-2,7,-6,·,·,
COc1ccc(CC(N)c2csc(NC(=O)Nc3cccc(C(F)(F)F)c3)n2)cc1 (centres undefined),·,·,1,47*,-2,-4,26,7.1*,
NS(=O)(=O)c1ccc(Nc2nc3ccccc3nc2NS(=O)(=O)c2cccc([N+](=O)[O-])c2)cc1,0,9,2,94*,7,5,88*,62*,
N#CCC(C(=O)c1cccnc1)c1ccccc1 (centres undefined),-2,·,-1,1,1,-3,·,·,
CC1(C(=O)NS(=O)(=O)c2ccccc2Cl)CCN1C(=O)c1ccccc1CCc1ccccc1 (centres undefined),·,·,3,57*,-6,-1,63*,19*,
S=c1[nH]nc(COc2ccccc2)n1/N=C/c1ccccc1Br,-5,·,1,38*,7,9,38*,8.4*,
Cc1cc(C)c(S(=O)(=O)N(C)CC(=O)N2CCCC2)c(C)c1,3,·,-10,1,10,-6,·,·,
CN(c1ccccc1)S(=O)(=O)c1cccc(NC(=O)C2=NN(c3ccccc3)C(=O)CC2)c1,0,·,0,8,-3,2,·,·,
O=C(N/N=C/c1ccc([N+](=O)[O-])o1)c1cn(-c2ccccc2)nc1-c1ccccc1,3,4,2,39*,2,5,19,10*,
Cc1ccccc1/C=C1\SC(=S)N(/N=C/c2cc([N+](=O)[O-])ccc2O)C1=O,-3,-14,0,37*,2,8,34,10*,
O=C1CS/C(=C\[N+](=O)[O-])N1c1ccc(OC(F)(F)F)cc1,-6,4,-1,49*,2,0,5,2,
CCCCC(NC(=O)Cc1c(C)c2cc3c(-c4ccccc4)coc3c(C)c2oc1=O)C(=O)O (centres undefined),-4,·,-2,37*,-7,2,65*,24*,
O=C(CSc1nc2ccccc2[nH]1)Nc1nc(-c2cccc(Br)c2)cs1,-5,20,7,58*,-1,4,43*,21*,
COc1ccc(/C=N/NC(=O)c2[nH]c3ccc(Br)cc3c2-c2ccccc2)c(C(=O)O)c1OC,-3,·,0,62*,0,-1,77*,43*,
Cc1noc(NS(=O)(=O)c2ccc(N/C=C/C(=O)c3ccc(F)cc3)cc2)c1C,-1,3,-1,14,2,-1,·,·,
C=CCN1[C@H](C)COc2cc(N3CCCC3)ccc2S1(=O)=O,·,·,·,4,·,-2,·,·,
CCOc1cc(/C=C(/C#N)c2ccc(F)cc2)ccc1OCc1ccc(C(=O)O)o1,-6,-4,0,69*,14,0,68*,29*,
O=C(O)c1cccc(CSc2nnc(-c3ccc(Cl)cc3)o2)c1,-7,·,2,15,5,7,·,·,
Cc1ccc(C)c(S(=O)(=O)Nc2nc(C)c(C(=O)Nc3ccccc3)s2)c1,0,-1,-6,46*,12,2,36*,9.0*,
SMILES,TLR9-MyD88 block,TLR4-MyD88 BLA,NOD2 RIPK2 PPI,rCAG RNA binder,ABHD5-PLIN5 inh,PRMT1 inh,rCAG binder conf,dCAG dye counter,others
CCN(CC)c1ccc(/C=C(\C#N)C(N)=O)cc1,6,7,5,-6,-2,-7,·,·,
Cc1c(CCC(=O)N[C@@H](C)C(=O)O)c(=O)oc2cc3occ(-c4ccccc4)c3cc12,3,·,-8,36*,5,-2,45*,9.8*,
Nc1nc(-c2ccccc2)c(-c2ccccc2)n1N,5,·,-1,0,6,-4,·,·,
COc1cc(/C=N/Nc2ccc(Cl)c(C(=O)O)c2)ccc1OC(=O)c1cccs1,5,-5,0,54*,0,13,69*,30*,
COc1ccccc1/C=C/C=c1\sc2nc(=O)c(Cc3ccccc3)nn2c1=O,0,·,-2,40*,-9,19,50*,22*,
CCN1C(=O)[C@H]2[C@@H](c3ccc(C(F)(F)F)cc3)N[C@]3(CCCN(Cc4ccco4)C3=O)[C@H]2C1=O,-8,·,-3,12,4,2,·,·,
CCCCNC(=O)C1(C)CCCCN1Cc1ccc2ccccc2c1 (centres undefined),·,·,-5,-2,-7,-2,·,·,
Cc1ccc(NS(=O)(=O)c2ccc(Cl)c(NC(=S)NC(=O)C3CCCCC3)c2)cc1Cl,-3,6,-16,45*,-19,1,41*,17*,
Cc1ccc(CNC(=O)Cn2c(=O)c3sccc3n(Cc3ccc([N+](=O)[O-])cc3)c2=O)cc1,-12,-12,-1,2,-2,-4,·,·,
N=C1/C(=C/c2ccc(-c3cccc(C(=O)O)c3)o2)C(=O)N=C2SC(CC(=O)N3CCOCC3)=NN12,-5,·,1,34,9,10,·,·,
Cc1cc(C)c2sc(NNC(=O)c3ccc(S(=O)(=O)N4CCc5ccccc5C4)cc3)nc2c1,6,5,3,48*,30*,2,59*,29*,
CC(=O)SC1CC(=O)C=C2CCC3C4CCC(=O)OC4(C)CCC3C21C (centres undefined),5,·,-1,1,2,-4,·,·,
O=C(O)c1ccc(N/N=C/c2ccc(-c3ccccc3)cc2)cc1,1,-28,1,62*,15,4,72*,25*,
